Test results: PubChem BioAssay (NCI)
This is part of a sample that, as a whole, favours compounds with a hit. Of some 83,000 tested, about 20% had one in any assay.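 Results are percent growth after 48 hours of single-concentration exposure. 100 means growth as in untreated cells, lower positive values show inhibition; negative values down to -100 show cell death.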 Values without a mark were called inactive. Active and inactive are the calls of the source. The calls were made as follows: active = growth percent below 10; inactive = the rest.

What was measured:
Assay in all cases: NCI-60 one-dose screen, 48 h (100 = growth as untreated, 0 = no growth, -100 = all killed)
Settings in all cases: 10 µM
DU-145 prostate = tested on: DU-145 prostate
K-562 leukemia = tested on: K-562 leukemia
MALME-3M melanoma = tested on: MALME-3M melanoma
MDA-MB-231 breast = tested on: MDA-MB-231 breast
RXF 393 renal = tested on: RXF 393 renal
SF-268 CNS = tested on: SF-268 CNS
SF-295 CNS = tested on: SF-295 CNS
SF-539 CNS = tested on: SF-539 CNS
UACC-257 melanoma = tested on: UACC-257 melanoma
M14 melanoma = tested on: M14 melanoma

Structure (SMILES) | growth (DU-145 prostate) [%] | growth (K-562 leukemia) [%] | growth (MALME-3M melanoma) | growth (MDA-MB-231 breast) [%] | growth (RXF 393 renal) [%] | growth (SF-268 CNS) [%] | growth (SF-295 CNS) | growth (SF-539 CNS) [%] | growth (UACC-257 melanoma) [%] | growth (M14 melanoma) [%]
Cc1ccc2c(c1)-c1cc(C)nn1-c1ccc(C#N)cc1O2 | 98.7 | 19.7 | 76.1% | 61 | 65 | 74.4 | 67.2% | 69.1 | 78.4 | 40
COc1ccc(C2C=C(c3ccc(Cl)c(Cl)c3)N=C3SC(C)=CN32)cc1OC (stereo not given) | 83.6 | 59.5 | 87.3% | 46.1 | 66.4 | 63.2 | 42.5% | 90.7 | 79.7 | 71
COC(=O)C1(C(=O)OC)C2C(=O)C3C(C21)C3(C(=O)OC(C)(C)C)C(=O)OC(C)(C)C (stereo not given) | 118 | 103 | 115% | 121 | 105 | 111 | 103% | 115 | 107 | 104
COc1cccc(C(=O)NNc2nc(N3CCN(C4CCCCC4)CC3)nc(N3CCN(C(c4ccccc4)c4ccccc4)CC3)n2)c1 | 87.5 | 11.5 | 9.41% (active) | 57.2 | 64.7 | 51.1 | 77.3% | 61.7 | 23.1 | 42.5
Cc1cnc(C=O)c2cccc([N+](=O)[O-])c12 | 92.3 | 51.3 | 81.1% | 93.4 | 93.1 | 88.5 | 89.9% | 90.1 | 107 | 95.9
CS(=O)(=O)Nc1ccc(Nc2c3ccccc3nc3cc(Cl)ccc23)cc1 | 24.2 | 20.6 | 28.3% | 86.5 | 20.9 | 37.6 | -13.5% (active) | 30.7 | 48 | 36.6
O=c1oc2cc(OS(=O)(=O)C3CC3)ccc2c2c1CCCCCC2 | 91.4 | 51.2 | 95.3% | 78.3 | 88.3 | 94.4 | 75.3% | 82.2 | 92.8 | 81.4
